Consider seven molecules from PubChem BioAssay (Tox21).

A number with no mark means an inactive call. Results filed as inconclusive are left out. Calls of active or inactive are those of the source. Unless noted, calls come from the whole dose curve; as a rule, active = well fitted curve in the direction sought with a large enough effect in the repeat runs; inconclusive = weak or mixed curves; inactive = no such curve, though single readings can be large; an effect the other way counts as inactive or inconclusive.

The nature of experiment [1]: qHTS assay to identify small molecule antagonists of the estrogen related receptor (ERR) signaling pathway from Tox21 library - cell viability counter screen (AID 1224834). Note: nearly all actives have a fitted effect of over 30% in size. Put shortly:
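Viability readout (CellTiter-Fluor fluorescence, 30 min at 37 C) multiplexed with the ERR assay; cells treated 17.5 h at 37 C with compounds delivered in DMSO.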
Background: qHTS replaces the single test concentration by a dilution series.

Experiment [2] has as its target Luciferin 4-monooxygenase (Photinus pyralis) (UniProt P08659). Nature of the experiment: qHTS assay to identify small molecule inhibitors of firefly luciferase (AID 1224835). Note: nearly all actives have a fitted effect of over 25% in size. Put shortly: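 Quantitative HTS format; KM concentrations of both substrates. Purified P. pyralis FLuc activity quantified from luminescence images.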
Experiment [3] is described as follows: qHTS assay to identify small molecule agonists of the constitutive androstane receptor (CAR) signaling pathway - cell viability counter screen (AID 1224836). Note: nearly all actives have a fitted effect of over 45% in size. Put shortly:
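Multiplexed viability check: HepG2-CYP2B6-hCAR cells, 15-point compound dosing, 0.75 uM PK11195 final, 23 h at 37 C, CellTiter-Fluor fluorescence.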

A short description of experiment [4]: qHTS assay to identify small molecule antagonists of the constitutive androstane receptor (CAR) signaling pathway - cell viability counter screen (AID 1224837). Note: nearly all actives have a fitted effect of over 45% in size. The gist of the method: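 Fluorescence from CellTiter-Fluor served as the viability signal. Human hepatoma HepG2 cells stably bearing hCAR and CYP2B6-2.2kb received compound plus CITCO (50 nM final) for 23 hr.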

Experiment [5] is described as follows: qHTS assay to identify small molecule antagonists of the estrogen related receptor signaling pathway with the pleiotropic PPARgamma coactivator (PGC) from Tox21 10K library - cell viability counter screen (AID 1224840; active = well fitted cell-killing curve with a large enough effect in the repeat runs, not every such curve was filed as active; note: nearly all actives have a fitted effect of over 40% in size). Put shortly:
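Compounds in DMSO, alongside positive and negative controls, were pinned onto PGC/ERR cells (2,000 per well). Exposure lasted 17.5 hours at 37 C, followed by a 30-minute CellTiter-Fluor incubation and fluorescence reading.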

Experiment [6] is described as follows: qHTS assay to identify small molecule antagonists of the estrogen related receptor signaling pathway with the pleiotropic PPARgamma coactivator (PGC) from Tox21 10K library (AID 1224841; call rule not given here; note: actives are mostly falling curves and most rising ones were filed inactive; nearly all actives have a fitted effect of over 50% in size). The gist of the method:
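Compound exposure ran 18 hours at 37 C in PGC/ERR cells (2,000/well) that had first rested 6 hours in a 37 C/5% CO2 incubator. Luciferase activity was then detected with One-Glo after a 30-minute room-temperature step.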

Experiment [7] can be described thus: qHTS assay to identify small molecule agonists of the estrogen related receptor signaling pathway with the pleiotropic PPARgamma coactivator (PGC) from Tox21 10K library (AID 1224842). Note: nearly all actives have a fitted effect of over 15% in size. The gist of the method:
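PGC/ERR reporter cells (NTP line) were seeded 2,000 per well, rested 6 h at 37 C/5% CO2, then pin-dosed with compounds in DMSO for 18 h at 37 C; luciferase read by One-Glo luminescence after 30 min at room temperature.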

Experiment [8] concerns the target Thyrotropin receptor (Homo sapiens) (UniProt P16473). Briefly: qHTS assay to identify small molecule agonists of the thyroid stimulating hormone receptor (TSHR) signaling pathway (AID 1224843; calls by dose curve; note: nearly all actives have a fitted effect of over 45% in size). The gist of the method: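 TSHR-expressing HEK293 cells (800 per well) were exposed to compounds for 30 min at room temperature. cAMP was then detected by HTRF competition with cAMP-d2 and anti-cAMP cryptate, read after 1 h at room temperature. Fifteen concentrations, triplicate.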

Experiment [9] can be described thus: qHTS assay to identify small molecule agonists of the hypoxia (HIF-1) signaling pathway - cell viability counter screen (AID 1224844; calls by dose curve; note: nearly all actives have a fitted effect of over 50% in size). The gist of the method:
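Luminescent ATP content (CellTiter-Glo, 30 min, room temperature) served as the viability measure in HRE-bla ME-180 cells exposed to compounds for 17 hrs in low-serum medium (0.5% dialyzed FBS).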

The nature of experiment [10]: qHTS assay to identify small molecule agonists of H2AX (AID 1224845; active = well fitted activation curve with a large enough effect in the signal ratio in the repeat runs, not every such curve was filed as active; the % refers to the signal ratio). The gist of the method:
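Wild-type CHO-K1 cells plated overnight, then exposed 3 hr at 37C to compounds at 15 concentrations (0.76% DMSO). Lysed, then HTRF anti-pH2AX(S139)-cryptate/anti-H2AX-d2 detection after 24 hr at room temperature; emissions 665 and 620 nm.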

A short description of experiment [11]: qHTS assay to identify small molecule agonists of the hypoxia (HIF-1) signaling pathway (AID 1224846; active = well fitted activation curve with a large enough effect in the signal ratio in the repeat runs, not every such curve was filed as active; the % refers to the signal ratio). The gist of the method:
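Measured by blue/green FRET after loading CCF4-AM: beta-lactamase expressed from a hypoxia response element in ME-180 cells. Test agents were delivered in DMSO and left 17 hrs; cells had been plated 5 hrs earlier in low-serum (0.5% dialyzed FBS) medium.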

Experiment [12] in a line: qHTS assay to identify small molecule antagonists of the estrogen related receptor (ERR) signaling pathway from Tox21 library (AID 1224848). Note: nearly all actives have a fitted effect of over 50% in size. The gist of the method:
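Cells: ERR line, 2,000/well; 6 h preincubation 37 C/5% CO2. Cpd in DMSO via pin tool; 18 h, 37 C. ONE-Glo, 30 min RT, luminescence.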

Experiment [13] is described as follows: qHTS assay to identify small molecule agonists of the estrogen related receptor (ERR) signaling pathway from Tox21 library (AID 1224849; calls by dose curve; note: nearly all actives have a fitted effect of over 15% in size). Conditions: ERR reporter cell line, ONE-Glo luciferase, 18 h; at 92.4 µM (top of the series) unless noted. The gist of the method:
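We plated ERR reporter cells, waited 6 h, added compounds in DMSO by pin tool and incubated them 18 h at 37 C. ONE-Glo was then added and luminescence read after 30 min.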

Experiment [14] can be described thus: qHTS RealTime-Glo MT Cell Viability Assay in HepG2 cells - 24 hour (AID 1224867). Note: nearly all actives have a fitted effect of over 50% in size. The gist of the method:
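HepG2 cells (600/well) were dispensed with RealTime-Glo reagents, incubated 5 h at 37 °C, then treated with compounds in DMSO for up to 40 h. Nonlytic NanoLuc luminescence reflecting viable cells was read at each stated time point.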

A short description of experiment [15]: qHTS RealTime-Glo MT Cell Viability Assay in HEK293 cells - 32 hour (AID 1224868). Note: nearly all actives have a fitted effect of over 50% in size. Note: potency is the fitted concentration of half-maximal effect. Put shortly: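 HEK293 cells seeded with NanoLuc/prosubstrate reagent, rested 5 h at 37 C, then dosed and kept at 37 C up to 40 h. Nonlytic real-time luminescence from viable cells read at 0, 8, 16, 24, 32 and 40 h.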
A short description of experiment [16]: A CellTox Green Cytotoxicity Assay to monitor cytotoxicity in HEK293 cells - 0 hour (AID 1224869). Note: nearly all actives have a fitted effect of over 50% in size. Put shortly:
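Each value comes from one timepoint of a single continuous run in which HEK293 cells with CellTox Green were exposed to compound for up to 40 h at 37 C, dye fluorescence rising with cell death.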

The nature of experiment [17]: qHTS RealTime-Glo MT Cell Viability Assay in HepG2 cells - 40 hour (AID 1224870). Note: nearly all actives have a fitted effect of over 50% in size. Put shortly: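 HepG2 cells mixed with RealTime-Glo MT reagents (NanoLuc plus cell-permeant prosubstrate) were seeded at 600 cells/well, incubated 5 h at 37 C/5% CO2, then pinned with compounds in DMSO; nonlytic luminescence tracked viability during 40 h treatment.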
Experiment [18] can be described thus: qHTS assay to identify small molecule agonists of H2AX - cell viability counter screen (AID 1224847; calls by dose curve; note: top concentration of the series differs between compounds; nearly all actives have a fitted effect of over 30% in size). Put shortly: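 After overnight plating of 1000 CHO-K1 cells per well, a 15-concentration compound series was applied for 3 hr at 37C. Luminescence from CellTiter-Glo, read following 30 min at room temperature, reflected cell viability.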
For experiment [19], the target named is Nuclear receptor subfamily 1 group I member 3 (Homo sapiens) (UniProt Q14994). Nature of the experiment: qHTS assay to identify small molecule antagonists of the constitutive androstane receptor (CAR) signaling pathway (AID 1224838).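 Note: HepG2 cells stably expressing hCAR with CYP2B6 luciferase reporter stimulated by CITCO; nearly all actives have a fitted effect of over 40% in size.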 The gist of the method: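 Quantitative HTS in double-stable HepG2-CYP2B6-hCAR cells. After 4 h plating, cells get compound (15 concentrations) and CITCO at 50 nM final, incubate 24 h at 37 C, then ONE-Glo luminescence is read.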
Nuclear receptor subfamily 1 group I member 3 (Homo sapiens), sequence (Q14994 whole entry, looked up): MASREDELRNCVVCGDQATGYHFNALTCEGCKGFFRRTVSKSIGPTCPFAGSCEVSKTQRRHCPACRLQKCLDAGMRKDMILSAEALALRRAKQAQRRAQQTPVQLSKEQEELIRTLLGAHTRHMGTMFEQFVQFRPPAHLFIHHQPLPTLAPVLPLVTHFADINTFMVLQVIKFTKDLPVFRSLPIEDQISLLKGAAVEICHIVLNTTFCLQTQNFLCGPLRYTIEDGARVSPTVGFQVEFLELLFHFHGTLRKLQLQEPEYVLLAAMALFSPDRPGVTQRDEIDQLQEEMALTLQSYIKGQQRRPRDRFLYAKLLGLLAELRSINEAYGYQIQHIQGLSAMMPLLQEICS

The target is the same in experiment [20]. Nature of the experiment: qHTS assay to identify small molecule agonists of the constitutive androstane receptor (CAR) signaling pathway (AID 1224839).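 For activation: HepG2 cells stably carrying human CAR and a CYP2B6 luciferase reporter.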 Note: nearly all actives have a fitted effect of over 15% in size. Note: potency is the fitted concentration of half-maximal effect. Put shortly: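 Using human hepatoma HepG2 cells engineered with hCAR and a CYP2B6-2.2kb reporter, 15-concentration compound series were incubated 24 h alongside PK11195 at 0.75 uM final, with luminescence quantified afterwards.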
% is set by controls: 0 for no effect and ±100 for the full control effect.

Thyrotropin receptor (Homo sapiens), sequence (P16473 whole entry, looked up): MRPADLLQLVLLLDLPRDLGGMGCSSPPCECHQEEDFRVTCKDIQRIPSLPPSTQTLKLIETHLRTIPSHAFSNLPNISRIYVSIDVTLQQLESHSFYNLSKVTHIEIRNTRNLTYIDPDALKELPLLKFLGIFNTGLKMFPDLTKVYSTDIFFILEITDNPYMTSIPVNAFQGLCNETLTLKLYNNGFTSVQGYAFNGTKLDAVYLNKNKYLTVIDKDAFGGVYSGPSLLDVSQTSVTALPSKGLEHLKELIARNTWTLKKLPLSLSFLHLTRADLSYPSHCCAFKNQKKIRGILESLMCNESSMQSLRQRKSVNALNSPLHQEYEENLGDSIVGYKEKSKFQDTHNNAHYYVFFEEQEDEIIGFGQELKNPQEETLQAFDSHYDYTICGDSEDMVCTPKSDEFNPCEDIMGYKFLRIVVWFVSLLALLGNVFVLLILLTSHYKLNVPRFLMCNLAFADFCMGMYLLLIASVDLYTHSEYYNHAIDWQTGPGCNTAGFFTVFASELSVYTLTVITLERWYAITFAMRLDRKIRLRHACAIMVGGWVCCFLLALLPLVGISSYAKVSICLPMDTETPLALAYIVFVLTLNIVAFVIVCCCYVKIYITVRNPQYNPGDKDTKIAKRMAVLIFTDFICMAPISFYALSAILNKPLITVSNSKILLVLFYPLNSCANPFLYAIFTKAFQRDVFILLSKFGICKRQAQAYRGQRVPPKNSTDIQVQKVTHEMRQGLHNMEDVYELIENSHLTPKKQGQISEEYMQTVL
Luciferin 4-monooxygenase (Photinus pyralis), sequence (P08659 whole entry, looked up): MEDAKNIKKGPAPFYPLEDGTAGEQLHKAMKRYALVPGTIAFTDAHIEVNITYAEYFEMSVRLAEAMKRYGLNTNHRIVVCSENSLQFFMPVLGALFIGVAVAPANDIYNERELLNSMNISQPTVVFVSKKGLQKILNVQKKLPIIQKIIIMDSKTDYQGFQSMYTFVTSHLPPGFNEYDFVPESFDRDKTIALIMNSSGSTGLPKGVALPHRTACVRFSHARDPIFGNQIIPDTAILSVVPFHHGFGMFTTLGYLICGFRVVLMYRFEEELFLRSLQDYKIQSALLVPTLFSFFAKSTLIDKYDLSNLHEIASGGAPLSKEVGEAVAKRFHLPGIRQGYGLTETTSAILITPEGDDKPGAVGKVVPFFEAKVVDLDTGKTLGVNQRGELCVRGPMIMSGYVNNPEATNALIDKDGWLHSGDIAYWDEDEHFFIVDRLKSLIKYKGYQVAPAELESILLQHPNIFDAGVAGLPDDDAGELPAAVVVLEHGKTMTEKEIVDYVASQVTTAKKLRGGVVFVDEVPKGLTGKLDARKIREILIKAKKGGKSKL

Consider `C/C(=C(\CCO)SS/C(CCO)=C(\C)N(C=O)Cc1cnc(C)nc1N)N(C=O)Cc1cnc(C)nc1N`, for which the Potency result in experiment [1], in [2], in experiment [3], in experiment [4], in [5] and in experiment [6] was “inactive” each time. The Potency result in [7], in [8], in [9], in [10], in [12] and in experiment [15] was “inactive” in each case. For the same molecule, the Potency entry in [16] and in experiment [17] was “inactive” throughout. Moreover, the result in experiment [11] and in experiment [14] was inactive. The activity change, positive = activation in experiment [13] is 3.66% [at 42.5 µM].
Regarding `Cc1c(Cl)cccc1[N+](=O)[O-]`, the Potency entry in experiment [1], in experiment [2], in [3], in experiment [4], in experiment [5] and in experiment [9] was “inactive” throughout. In addition, the Potency result in experiment [10], in [18], in experiment [15], in experiment [16] and in experiment [17] was “inactive” throughout. For the same molecule, the molecule was called inactive in [11] and in experiment [14].
Take `CCOCCn1c(N2CCCN(C)CC2)nc2ccccc21`: the Potency entry in experiment [1], in [2], in [3], in experiment [4], in experiment [5] and in [9] was “inactive” in each case. Moreover, the Potency entry in [10], in experiment [18], in experiment [15], in experiment [16] and in experiment [17] was “inactive” throughout. Besides, the molecule was classed as inactive in experiment [11] and in experiment [14].
As for `CCCCCCCCCCCCSCCOCCO`, the Potency result in experiment [1], in experiment [2], in experiment [3], in [4], in experiment [5] and in [6] was “inactive” each time. For the same molecule, the Potency entry in [7], in experiment [8], in experiment [9], in experiment [10], in [12] and in [15] was “inactive” throughout. Also, the Potency result in [16] and in experiment [17] was “inactive” each time. In addition, the outcome in experiment [11] and in experiment [14] was inactive. For the same molecule, the activity change, positive = activation in [13] is -7.91% [at 42.5 µM].
For the molecule `CC(C)(C)c1ccc(CCC=O)cc1`, the Potency result in experiment [1], in [3], in experiment [4], in [19], in experiment [20] and in experiment [5] was “inactive” throughout. The Potency entry in experiment [9], in experiment [10], in experiment [18], in experiment [15], in [16] and in experiment [17] was “inactive” throughout. Also, the molecule was called inactive in experiment [11] and in [14].
`COc1ccnc2c1CCCCC2S(=O)c1nc2ccccc2[nH]1` (centres undefined): the Potency entry in experiment [1], in experiment [3], in [4], in [19], in [5] and in [8] was “inactive” each time. Further, the Potency entry in experiment [18], in [16] and in experiment [17] was “inactive” each time. In addition, the Potency is 23.7 µM (active) in experiment [20] and 7.56 µM (active) in [15]. The call in [11] and in experiment [14] was inactive.
Turning to `CC(C)(C(=O)O)c1ccc(C(O)CCCN2CCC(C(O)(c3ccccc3)c3ccccc3)CC2)cc1` (centres undefined), the Potency entry in experiment [1], in experiment [2], in experiment [3], in experiment [20], in experiment [5] and in [8] was “inactive” each time. In addition, the Potency entry in experiment [9], in [10], in [15], in experiment [16] and in experiment [17] was “inactive” throughout. In experiment [14], the call was inactive.
